# According to PubChem BioAssay:
# Several values for one entry are separate records, joined by “and”; a condition that tells them apart may be missing. Equal entries are not always repeated. Records with an inconclusive call do not appear. For part of these data: Entries with a potency or affinity are not part of this list. Activity calls are given as the source filed them.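 How the source made its calls, unless noted: active means compounds whose cell count with miR-34 switched on is under 0.7 times the count with it off; inactive means the rest.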
# Columns and labels:
# [1] = liver-stage malaria parasite growth inhibition, primary screen, cell-based, HepG2, luciferase luminescence, HepG2 viability (AID 624349; in the data active means parasite load remaining mostly below about 12%, no sharp cut-off; inactive means mostly above about 10%;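 further: 100% = mean of DMSO negative control wells on the same plate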); conditions: P. berghei liver stage in HepG2, luciferase luminescence, concentration not given here; parasite load remaining: stronger effect = lower value; viability: measured here: HepG2 viability without parasites
# [2] = target: 6-phosphogluconate dehydrogenase, decarboxylating (Homo sapiens) (UniProt P52209); test: 6PGD enzyme inhibitors, primary screen, biochemical, human, recombinant enzyme, NADPH absorbance (AID 1159550;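 active means at least 20% inhibition of 6-phosphogluconate dehydrogenase activity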); conditions: recombinant 6PGD, NADPH absorbance 341 nm; at 10 µM; stronger effect = higher value
# [3] = sensitizers of A549 cells to miR-34 induction, primary screen, imaging, A549 dox-inducible miR-34, nuclei and caspase counts (AID 1347080); conditions: A549 miR-34 inducible, Hoechst nuclei count, 48 h
# [4] = survival rescue of mitochondrial mutant cells in low glucose, primary screen, MELAS cybrids, Rieske KO mouse fibroblasts, CellTiter-Glo (AID 1508586;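 active means mean z-score across replicates of 1.96 or higher in either the MELAS or the Rieske mutant cell line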;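 further: z relative to plate mean and SD of compound and empty wells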)
# [5] = target: NAD(+) hydrolase SARM1 (Homo sapiens) (UniProt Q6SZW1); test: SARM1 TIR NADase inhibitors, cell lysate, NAD-Glo luminescence (AID 1508614;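 active means compound whose remaining NAD level is above about 45 nM, limit read from the data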); conditions: SAM-TIR HEK293T lysate NADase, at 1 µM, stronger effect = higher value
# [6] = target: Mitogen-activated protein kinase 7 (Homo sapiens) (UniProt Q13164); test: ERK5 transactivation activators in reporter cells, primary screen, cell-based, HTS (AID 1508626;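 active means luciferase signal above three times the same-plate solvent-only control wells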;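 further: luciferase driven by Gal4-ERK5 fusion binding five Gal4 sites before minimal TATA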); conditions: HeLa Gal4-ERK5 transactivation, 18 h, at 5 µM, stronger effect = higher value
# [7] = target: ATP-dependent translocase ABCB1 (Homo sapiens) (UniProt P08183); test: MDR1 (ABCB1) efflux transporter inhibition, cell-based (AID 377; in the data active means fluorescence slope change above about 50%); conditions: MDR1-expressing cells, fluorescent substrate accumulation slope; stronger effect = higher value; concentration not given here
# [8] = hESC survival regulators, cell-based (AID 493140; call rule not given here;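 further: cells exposed to compounds for four days before counting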); conditions: human embryonic stem cell survival screen; stronger effect = higher value
# [9] = viability rescue of complex I mutant cybrids, primary screen, cell-based, galactose medium, ATP luminescence (AID 1645843;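 active means z-score of at least 1.8 in each of two replicates, scored against plate mean and spread of sample wells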;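 further: positive z means more ATP and so rescue of galactose-driven cybrid death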); conditions: complex I mutant cybrid cells, 72 h, stronger effect = higher value
# [10] = circadian clock period modulators, cell-based, LOPAC library, luminescence reporter (AID 2774; call rule not given here;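 further: values are relative to mean of DMSO wells on each plate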); conditions: circadian reporter cells, at 7 µM, actives lie on both sides
# [11] = tested on: Hepatitis C virus NS3 helicase; test: HCV NS3 helicase inhibitors, primary screen, biochemical, fluorescence polarization, LOPAC1280 library (AID 687035; in the data active means inhibition above about 37%); conditions: Purified HCV NS3 helicase, Cy5-dT15 ssDNA binding fluorescence polarization; stronger effect = higher value; concentration not given here
# [12] = Cy5 fluorescence quenching or enhancement artefacts, artefact control for HCV NS3 helicase inhibitor project, biochemical, LOPAC1280 (AID 687037; call rule not given here); conditions: Cy5-DNA-NS3h complex fluorescence interference counterscreen
# [13] = phospholipid biosynthesis inhibitors in animal cells, primary screen, cell-based, LOPAC library, screen 4 (AID 1347384; call rule not given here); conditions: phospholipid biosynthesis inhibition screen, at 10 µM
# [14] = polyglutamine-triggered caspase-3 activation inhibitors, cell-based (AID 1583); conditions: polyglutamine-induced caspase-3 activation, cell assay; stronger effect = higher value;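 tested at 10 µM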
# [15] = suppressors of polyQ aggregation in yeast, 75Q-TubU reporter (AID 1593); conditions: Yeast 75Q polyglutamine aggregation reporter
# [16] = rescue of polyQ-huntingtin neuronal dysfunction in worms, whole organism, C. elegans mechanosensory neurons, N-terminal huntingtin (AID 1599); conditions: touch response, stronger effect = higher value
# [17] = inhibitors of mitochondrial cytochrome c release, biochemical, purified mitochondria (AID 1603); conditions: stronger effect = lower value;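 further: mouse liver mitochondria challenged with calcium chloride; signal normalized to the plate average as 100%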
# [18] = inhibitors of polyQ protein aggregation (AID 1604); conditions: polyglutamine-induced protein aggregation inhibition assay; stronger effect = higher value; tested at 2.5 µM
# [19] = protection against mutant huntingtin cytotoxicity, PC12 cells, LDH release (AID 1610); conditions: PC12 mutant huntingtin toxicity, final LDH at 4 uM, stronger effect = lower value
# [20] = enhancers of glutamate uptake in motor neurons, MN-1 cell line (AID 1612); conditions: MN-1 motor neuron cells, stronger effect = higher value;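 further: tested at 1 µM final; 0% = mean of DMSO vehicle wells on each plate; positive means more glutamate uptake than control and negative means less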
# [21] = reducers of polyQ inclusions in PC12 cells, cell-based, NGF-treated PC12, GFPQ80 (AID 1614); conditions: PC12 NGF-treated GFP-polyQ80 inclusion reduction;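 further: lower means fewer inclusions and 0 means no inclusions at all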
# [22] = suppressors of polyglutamine aggregation in yeast, 75Q-TubH (AID 1616); conditions: S. cerevisiae 75Q-TubH polyglutamine aggregation suppression; stronger effect = higher value
# [23] = stronger effect = lower value, cell number ratio, induced over uninduced
# [24] = measured here: relative caspase fold change +Dox/-Dox
# [25] = measured here: total cells with miR-34 induction, stronger effect = lower value
# [26] = measured here: total cells without miR-34 induction
# [27] = MELAS cybrid survival, CellTiter-Glo 48 h, stronger effect = higher value
# [28] = Rieske KO mouse fibroblast survival, CellTiter-Glo 72 h
# Chain of Mitogen-activated protein kinase 7 (Homo sapiens) (Q13164 whole entry, looked up, the tested form may be a part): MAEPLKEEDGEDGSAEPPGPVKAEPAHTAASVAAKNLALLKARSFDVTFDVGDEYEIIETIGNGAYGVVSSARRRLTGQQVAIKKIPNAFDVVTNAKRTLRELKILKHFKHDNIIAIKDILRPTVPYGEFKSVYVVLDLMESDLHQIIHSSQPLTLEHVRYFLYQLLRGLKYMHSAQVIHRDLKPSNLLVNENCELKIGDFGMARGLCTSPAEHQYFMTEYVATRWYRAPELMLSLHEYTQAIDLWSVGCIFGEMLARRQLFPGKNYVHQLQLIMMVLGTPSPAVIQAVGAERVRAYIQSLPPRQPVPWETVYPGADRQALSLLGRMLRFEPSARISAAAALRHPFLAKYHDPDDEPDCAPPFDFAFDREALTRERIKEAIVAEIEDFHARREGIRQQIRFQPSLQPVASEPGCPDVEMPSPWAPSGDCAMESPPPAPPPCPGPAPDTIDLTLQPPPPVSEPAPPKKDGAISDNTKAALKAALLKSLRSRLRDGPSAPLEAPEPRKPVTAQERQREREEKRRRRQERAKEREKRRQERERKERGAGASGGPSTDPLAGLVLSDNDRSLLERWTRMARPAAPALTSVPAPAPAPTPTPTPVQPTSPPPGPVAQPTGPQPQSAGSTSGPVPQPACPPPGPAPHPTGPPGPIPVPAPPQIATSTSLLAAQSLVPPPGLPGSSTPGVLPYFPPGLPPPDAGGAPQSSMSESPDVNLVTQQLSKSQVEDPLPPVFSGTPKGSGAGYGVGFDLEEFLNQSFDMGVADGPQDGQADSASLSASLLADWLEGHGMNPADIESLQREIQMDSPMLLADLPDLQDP
# Chain of 6-phosphogluconate dehydrogenase, decarboxylating (Homo sapiens) (P52209 whole entry, looked up): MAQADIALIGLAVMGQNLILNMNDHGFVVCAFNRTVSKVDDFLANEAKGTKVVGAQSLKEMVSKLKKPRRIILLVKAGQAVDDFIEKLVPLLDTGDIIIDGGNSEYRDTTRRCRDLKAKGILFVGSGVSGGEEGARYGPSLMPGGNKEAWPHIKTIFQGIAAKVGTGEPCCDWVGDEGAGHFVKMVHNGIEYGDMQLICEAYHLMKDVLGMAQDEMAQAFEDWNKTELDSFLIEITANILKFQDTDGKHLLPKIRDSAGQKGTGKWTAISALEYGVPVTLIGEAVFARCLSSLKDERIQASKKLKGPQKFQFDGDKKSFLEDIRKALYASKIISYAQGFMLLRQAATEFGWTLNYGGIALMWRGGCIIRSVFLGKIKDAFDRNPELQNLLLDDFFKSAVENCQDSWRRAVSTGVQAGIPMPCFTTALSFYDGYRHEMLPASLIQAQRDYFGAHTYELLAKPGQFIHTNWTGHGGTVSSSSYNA
# Chain of NAD(+) hydrolase SARM1 (Homo sapiens) (Q6SZW1 whole entry, looked up, the tested form may be a part): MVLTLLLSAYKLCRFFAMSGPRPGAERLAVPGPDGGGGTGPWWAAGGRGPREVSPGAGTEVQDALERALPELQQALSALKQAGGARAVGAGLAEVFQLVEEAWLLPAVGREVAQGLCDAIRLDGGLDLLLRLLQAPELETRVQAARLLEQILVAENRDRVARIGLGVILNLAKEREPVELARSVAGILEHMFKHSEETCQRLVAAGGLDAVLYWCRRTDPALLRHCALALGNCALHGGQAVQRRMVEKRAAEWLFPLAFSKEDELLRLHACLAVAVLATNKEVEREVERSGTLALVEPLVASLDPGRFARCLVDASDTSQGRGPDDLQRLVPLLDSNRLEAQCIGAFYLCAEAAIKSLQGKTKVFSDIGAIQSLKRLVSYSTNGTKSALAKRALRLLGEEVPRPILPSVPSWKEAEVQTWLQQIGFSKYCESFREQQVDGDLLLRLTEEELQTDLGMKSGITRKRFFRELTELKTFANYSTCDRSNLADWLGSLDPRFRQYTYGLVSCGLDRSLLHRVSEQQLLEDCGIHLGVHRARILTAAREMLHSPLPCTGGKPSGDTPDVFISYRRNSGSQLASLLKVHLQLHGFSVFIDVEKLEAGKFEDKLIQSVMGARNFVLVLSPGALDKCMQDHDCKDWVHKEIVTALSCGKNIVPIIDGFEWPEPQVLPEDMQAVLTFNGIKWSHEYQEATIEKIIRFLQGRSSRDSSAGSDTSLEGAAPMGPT
# Chain of ATP-dependent translocase ABCB1 (Homo sapiens) (P08183 whole entry, looked up): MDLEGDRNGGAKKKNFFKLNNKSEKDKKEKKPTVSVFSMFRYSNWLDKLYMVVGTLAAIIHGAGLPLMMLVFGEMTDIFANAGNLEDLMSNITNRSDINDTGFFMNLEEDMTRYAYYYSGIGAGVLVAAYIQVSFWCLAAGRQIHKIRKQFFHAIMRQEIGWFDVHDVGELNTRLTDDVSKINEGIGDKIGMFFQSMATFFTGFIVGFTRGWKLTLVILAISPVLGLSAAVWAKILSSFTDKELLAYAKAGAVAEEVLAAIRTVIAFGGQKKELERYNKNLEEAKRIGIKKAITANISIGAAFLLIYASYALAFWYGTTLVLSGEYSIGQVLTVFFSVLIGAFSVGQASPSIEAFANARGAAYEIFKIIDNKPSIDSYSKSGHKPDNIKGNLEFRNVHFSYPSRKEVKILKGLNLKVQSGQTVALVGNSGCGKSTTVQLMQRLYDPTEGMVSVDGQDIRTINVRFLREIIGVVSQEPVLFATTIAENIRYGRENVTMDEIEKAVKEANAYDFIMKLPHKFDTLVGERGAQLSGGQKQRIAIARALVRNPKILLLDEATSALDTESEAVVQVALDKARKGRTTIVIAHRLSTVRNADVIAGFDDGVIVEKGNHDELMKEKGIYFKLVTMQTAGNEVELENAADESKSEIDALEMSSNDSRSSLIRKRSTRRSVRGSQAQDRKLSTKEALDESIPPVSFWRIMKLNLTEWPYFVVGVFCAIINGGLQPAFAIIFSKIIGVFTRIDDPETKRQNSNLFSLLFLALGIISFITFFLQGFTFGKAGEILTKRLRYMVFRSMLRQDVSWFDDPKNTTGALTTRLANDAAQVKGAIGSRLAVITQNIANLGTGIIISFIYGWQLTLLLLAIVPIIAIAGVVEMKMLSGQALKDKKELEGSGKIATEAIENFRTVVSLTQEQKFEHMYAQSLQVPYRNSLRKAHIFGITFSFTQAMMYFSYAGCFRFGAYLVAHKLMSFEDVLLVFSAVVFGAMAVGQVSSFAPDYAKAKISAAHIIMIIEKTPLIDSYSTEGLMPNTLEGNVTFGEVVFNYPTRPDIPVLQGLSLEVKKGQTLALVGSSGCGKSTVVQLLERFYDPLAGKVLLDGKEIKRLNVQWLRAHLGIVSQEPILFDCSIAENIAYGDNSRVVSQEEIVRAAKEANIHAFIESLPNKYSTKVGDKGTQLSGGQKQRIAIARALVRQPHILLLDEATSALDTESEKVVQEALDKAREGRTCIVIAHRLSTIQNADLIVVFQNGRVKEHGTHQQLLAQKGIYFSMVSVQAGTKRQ
compound,measurement,setting,value
CO/N=C(\C(=O)N[C@@H]1C(=O)N2C(C(=O)O)=C(COC(N)=O)CS[C@H]12)c1ccco1,parasite load remaining,[1],120% (inactive)
same,viability,[1],107%
same,inhibition,[2],-1.88% (inactive)
same,fold change,[3]; [23],0.899 (inactive)
same,fold change,[3]; [24],1.25
same,cell count,[3]; [25],8800
same,cell count,[3]; [26],9790
same,z-score,[4]; [27],-0.736 (inactive)
same,z-score,[4]; [28],-1.31
same,remaining NAD,[5],10 nM (inactive)
same,luciferase signal,[6],48 AU (inactive)
COc1ccc(C(Cl)=C(c2ccc(OC)cc2)c2ccc(OC)cc2)cc1,fluorescence slope change,[7],9.3% (inactive)
same,survival,[8],4.42 (inactive)
same,parasite load remaining,[1],9.26% (inactive) and 45.4% (inactive) and 50.6% (inactive)
same,viability,[1],85.2% and 70.2% and 89.6%
same,inhibition,[2],7.15% (inactive)
same,fold change,[3]; [23],0.946 (inactive) and 0.925 (inactive)
same,fold change,[3]; [24],1.03 and 1.43
same,cell count,[3]; [25],9940 and 11400
same,cell count,[3]; [26],10500 and 12300
same,z-score,[4]; [27],0.437 (inactive)
same,z-score,[4]; [28],0.0944
same,luciferase signal,[6],40 AU (inactive)
CC(=O)O[C@H]1C(=O)[C@@]2(C)[C@H]([C@H](OC(=O)c3ccccc3)[C@]3(O)C[C@H](OC(=O)[C@H](O)[C@@H](NC(=O)c4ccccc4)c4ccccc4)C(C)=C1C3(C)C)[C@]1(OC(C)=O)CO[C@@H]1C[C@@H]2O,parasite load remaining,[1],52.9% (inactive) and 35% (inactive)
same,viability,[1],43.2% and 79%
same,inhibition,[2],17.9% (inactive)
same,fold change,[3]; [23],0.873 (inactive) and 1.02 (inactive)
same,fold change,[3]; [24],1.16 and 1.19
same,cell count,[3]; [25],1550 and 2180
same,cell count,[3]; [26],1780 and 2140
same,z-score,[4]; [27],-1.19 (inactive) and -2.08 (inactive)
same,z-score,[4]; [28],0.25 and 0.578
same,remaining NAD,[5],10 nM (inactive)
same,luciferase signal,[6],36 AU (inactive)
same,z-score,[9],-0.295 (inactive)
CN(C)c1nc(N)c(C(=O)N=C(N)N)nc1Cl,period change,[10],-0.18 h (inactive)
same,inhibition,[11],-2% (inactive)
same,fluorescence ratio (interference),[12],1 (inactive)
same,inhibition,[2],11.7% (inactive)
same,fold change,[3]; [23],1.07 (inactive)
same,fold change,[3]; [24],1.7
same,cell count,[3]; [25],10400
same,cell count,[3]; [26],9710
same,outcome,[13],inactive
same,z-score,[9],0.335 (inactive)
O=C(O)c1cc2cc(Cc3cccnc3)ccc2o1,inhibition,[14],22.5%
same,score,[15],1.36
same,rescue above control,[16],-5.98
same,cytochrome c release ratio,[17],1.03
same,inhibition of aggregation,[18],1.59%
same,normalised LDH release,[19],1.48
same,glutamate uptake change,[20],-0.47%
same,inclusion score,[21],2
same,aggregation suppression score,[22],1.23
same,period change,[10],0.065 h (inactive)
same,parasite load remaining,[1],124% (inactive)
same,viability,[1],73.4%
same,inhibition,[11],-2% (inactive)
same,fluorescence ratio (interference),[12],1 (inactive)
same,inhibition,[2],4.63% (inactive)
same,fold change,[3]; [23],0.956 (inactive) and 0.926 (inactive)
same,fold change,[3]; [24],0.671 and 1.19
same,cell count,[3]; [25],10100 and 5310
same,cell count,[3]; [26],10600 and 5730
same,outcome,[13],inactive
same,z-score,[9],0.16 (inactive)
